Data published in PubChem BioAssay AID624351 (Southern Research Specialized Biocontainment Screening …, 2012).
Hit rate of the full screen: of about 2,400 compounds, about 1,400 (58%) were called active. So high a share suggests a set chosen from earlier hits. The list shows a part of the results. A number with no mark means an inactive call.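 Rule for the calls: active = inhibition of 30% or more at any tested dose; inconclusive = primary hits over the limit that were never retested; inactive = the rest.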

Assay: ADP Hunter readout inhibition without MgcRacGAP – biochemical, coupled enzyme counter-screen, artefact control for MgcRacGAP inhibitor project, dose response (AID 624351);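 note: signal is the ADP detection kit reading of free GDP without any GAP enzyme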;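 for inhibition: 0% = median positive control wells and 100% = median negative control wells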
Conditions: fluorescence, no MgcRacGAP; series mostly up to 80 µM; inhibition: at the top concentration

SMILES | IC50 | inhibition
OCCN(CCO)c1ccc2ccccc2c1 | 65 µM (active) | 
Oc1ccc(N=Nc2ccccc2)cc1 | 78.2 µM (active) | 
CCN(CC)CCNc1ccc(C)c2sc3ccc(O)cc3c(=O)c12 | 33.2 µM (active) | 
Cc1oc(-c2ccccc2)cc1C(=O)Nc1ccc(N(C)C)cc1 | 65.5 µM (active) | 
COc1cc(OC)cc(C(=O)N2CCN(Cc3ccccc3Br)CC2)c1 |  | 13.3%
CCS(=O)(=O)C1=NN2C(=N)/C(=C\c3ccc(SCc4ccco4)o3)C(=O)N=C2S1 |  | 8.36%
C=CC[n+]1c(/C=C/c2ccc(OC(C)=O)c(OC)c2)ccc2ccccc21 |  | 8.66%
O=C1C=C(Nc2ccc(O)cc2)C(=O)c2ccccc21 | 24.7 µM (active) | 
CCN(CC)c1ccc(/C=C2/SC(=O)N(C(C)C)C2=O)o1 | 58.5 µM (active) | 
O=C(Nc1ccc(N2CCCCC2)cc1)c1ccccc1 |  | 26.5%
COc1cc(/C=C2\SC(=S)N(NC(=O)c3ccc(O)cc3)C2=O)ccc1O | 79.5 µM (active) | 
CC1(C)Nc2cccc3cccc(c23)N1 | 31.9 µM (active) | 
Oc1ccc(NC(=S)Nc2ccc(O)cc2)cc1 | 46.5 µM (active) | 
CCN(CC)CCNCC(=O)Nc1ccc(Oc2ccccc2)cc1 |  | 21.4%
Cc1cc(C)cc(NC(=O)C(NCCN2CCOCC2)c2ccccc2)c1 (stereo not drawn) |  | 29.4%
O=C1N=c2ccccc2=C1c1sc(Nc2ccc(O)cc2)nc1O |  | 20.5%
Cc1c(O)ccc(/C(Cc2ccc3ccccc3n2)=N\O)c1O | 76.5 µM (active) | 
C=CCNC(=S)N1CCN(Cc2ccc3c(c2)OCO3)CC1 |  | 15.3%
CCOC(=O)/C(C#N)=C1/C(=O)N(Cc2ccccc2)c2ccccc21 |  | 4.83%
O=C(COc1ccc(Nc2ccccc2)cc1)OCC(=O)N1CCCCC1 | 75.6 µM (active) | 
O=C(Nc1ccc(Nc2ccccc2)cc1)C1CC1 | 55.9 µM (active) | 
O=C(O)CCCn1c(=S)[nH]c2c(sc3ccc([N+](=O)[O-])cc32)c1=O | 30.5 µM (active) | 
CC(C(=O)NC(=O)NC1CCCCC1)N1CCN(c2ccc(O)cc2)CC1 (stereo not drawn) | 69.7 µM (active) | 
O=C(CNC(=O)c1cccnc1)N/N=C/c1ccc(O)cc1O | 82 µM (active) | 

SMILES | IC50 | inhibition
COc1cc(/C=C(\C#N)c2nc3ccccc3[nH]2)cc(OC)c1O | 27.1 µM (active) | 
COc1cccc(OCC(O)CN2CCN(C)CC2)c1 (stereo not drawn) |  | 25.3%
CC1(C)CC[C@]2(C(=O)n3ccnc3)CC[C@]3(C)[C@H](C(=O)C=C4[C@@]5(C)C=C(C#N)C(=O)C(C)(C)[C@@H]5CC[C@]43C)[C@@H]2C1 |  | 10.8%
CCOc1cc(/C=N/NC(=O)Nc2ccccc2)ccc1O | 33 µM (active) | 
COc1cc(/C=C/c2ccc3cccc(O)c3n2)ccc1O | 81.5 µM (active) | 
COc1cc(-c2cc(-c3ccc(O)cc3)nc(N)c2C#N)ccc1O | 51.6 µM (active) | 
N#CC(C#N)=C1C=CC=CN1/C(=C\c1ccco1)C(=O)c1ccc(Cl)cc1 |  | -0.35%
CCOC(=O)c1c(C)[nH]sc1=S | 44.3 µM (active) | 
CC(=O)Nc1ccc(OC(=O)c2cc3ccccc3oc2=O)cc1 |  | 13.8%
CC(C)(C)CC(C)(C)NCC(=O)Nc1c2c(nc3ccccc13)CCC2 |  | 24.6%
CC(C)Nc1ccc(Nc2ccnc3cc4ccccc4cc23)cc1 | 22.4 µM (active) | 
CCN(CC)c1ccc(/C=N/N2CCOCC2)cc1 | 40.3 µM (active) | 
Cc1ccc(O)c(C=Nc2ccc3[nH]ncc3c2)c1 | 34.5 µM (active) | 
CCN(CC)c1ccc(NC(=O)C2=CC=CN3CCS(=O)(=O)N=C23)cc1 | 74.2 µM (active) | 
Cn1c(-c2ccccc2)cnc1NCc1ccc(-c2ccccc2)cc1 |  | 25.8%
Cn1c(=O)c2ccccc2n2c(=S)[nH]nc12 | 13.2 µM (active) | 
COc1ccc(-c2cn[nH]c2-c2ccc(O)cc2O)cc1OC | 57.6 µM (active) | 
COc1cc2c[n+](C)c3c4ccccc4ccc3c2cc1OC |  | 13%
COc1ccccc1/C=C1/C(=O)N(c2ccccc2)N=C1C |  | -0.06%
Cc1ccc(S(=O)(=O)N[C@H](C(=O)OCn2nnc3ccccc3c2=O)C(C)C)cc1 |  | 1.81%
COCCCNC(=S)N1CCN(Cc2ccc3c(c2)OCO3)CC1 |  | 12.6%
CSc1nc(=S)c2[nH]c(=S)[nH]c2[nH]1 |  | 13.2%
Cc1cccc(/C(N)=N/OC(=O)N2c3ccccc3Sc3ccccc32)c1 |  | 26.5%
CCCCN(C)C(=O)C1CCN(Cc2ccc(OCc3ccccc3)cc2)CC1 |  | 18.4%

SMILES | IC50 | inhibition
CCCCNCC#CCOc1cc(C)ccc1C(C)C |  | 13.2%
COc1cccc(CN2CCN(Cc3cc(OC)c(OC)c(OC)c3)CC2)c1OC |  | 19.4%
COc1cc(/C=C/C(=O)OCC(=O)Nc2ccc(S(=O)(=O)N3CCCC3)cc2)ccc1O | 45.7 µM (active) | 
Brc1ccccc1OCCCCCN1CCOCC1 |  | 15.5%
OCCN1CCN(CC(O)COC(c2ccc(F)cc2)c2ccc(F)cc2)CC1 (stereo not drawn) |  | 18.1%
CC(C)[C@H](N[C@@H](C)c1ccccc1)c1c(O)ccc2ccccc12 | 17.4 µM (active) | 
COc1cc(OC)c(OC)cc1CN1CCN(Cc2ccc(SC)cc2)CC1 |  | 26%
C#CCOCCOCCOCCNc1nc(N2CCN(C(=O)C([C@@H](C)O)n3cc([C@@H](N)CCCCN)nn3)CC2)nc(N2CCN(C(=O)[C@H](CO)n3cc([C@@H](N)C(C)C)nn3)CC2)n1 (stereo partly drawn) |  | 2.49%
COc1ccc(Cc2nnc(NC(=O)Cc3cccs3)s2)cc1 |  | 6.48%
COc1cc2c(cc1N)-c1ccc(N)cc1C2 | 36.1 µM (active) | 
O=C(CN1CCCCCC1)NCC1CCCO1 (stereo not drawn) |  | 18.5%
COc1cccc(CNc2ccc3[nH]c(=O)[nH]c3c2)c1OCc1ccccc1Cl | 83.9 µM (active) | 
CCN(Cc1ccncc1)Cc1ccc(OC)c(OC)c1 |  | 3.65%
COc1cc(/C=C2\C(=O)N(c3cccc(C(=O)O)c3)N=C2C)ccc1OCc1ccccc1 |  | 3.07%
Cc1cnc(NC(=O)C(C)N2CCN(C)CC2)s1 (stereo not drawn) |  | 24.8%
CCCS(=O)(=O)N1CCN(C2Cc3ccccc3C2)CC1 |  | 22%
CN(C)c1ccc2c(c1)C(=NO)c1ccccc1-2 | 42.8 µM (active) | 
CC1(C)CC(=O)C(C(C2=C(O)CC(C)(C)CC2=O)c2ccc(Br)s2)C(=O)C1 (stereo not drawn) |  | 1.01%
O=C(NC(=S)Nc1cccc2c(O)cccc12)c1ccco1 | 42.5 µM (active) | 
O=C1NC(=NCc2ccccc2)S/C1=C/c1ccc(O)cc1 | 20.1 µM (active) | 
COCC(C)NCc1ccccc1C (stereo not drawn) |  | 17.2%
C#CCOCCOCCOCCNc1nc(N2CCN(C(=O)CCCCCCCCCCNC(=O)[C@@H](CCSC)n3cc(CCO)nn3)CC2)nc(N2CCN(C(=O)CCCCCCCCCCNC(=O)[C@H](CO)n3cc(CCCCCN)nn3)CC2)n1 |  | 1.72%
N#C/C(=C/c1ccc(N2CCOCC2)o1)c1nc2ccccc2[nH]1 | 38.6 µM (active) | 
O=C1/C(=C\c2ccc(O)cc2)SC(=S)N1/N=C/c1ccc(O)cc1 | 72.7 µM (active) | 

SMILES | IC50 | inhibition
COc1ccc2cc(CNCCOCCOCCNCc3ccc4cc(OC)ccc4c3)ccc2c1 |  | 8.48%
CCOc1ccccc1Oc1cn[nH]c1-c1ccc(O)cc1O | 33.8 µM (active) | 
Cc1nc(N)sc1-c1ccccc1 | 80.8 µM (active) | 
COc1cc2c(cc1OC)C(c1cc(Br)c(OC)c(OC)c1)CC(=O)N2 (stereo not drawn) |  | 3.38%
COc1cc(CNC2CCCCC2OC)cc(OC)c1 (stereo not drawn) |  | 16.9%
Oc1ccc(N2CCN(c3ccnc4cc(Cl)ccc34)CC2)cc1 | 53.3 µM (active) | 
COc1cc(/C=N/Nc2ccc(C(F)(F)F)cn2)ccc1O | 52.5 µM (active) | 
Nc1n[nH]c(N)c1N=Nc1ccc2c(c1)OCO2 | 38 µM (active) | 
COc1ccc(Oc2c(-c3ccc(O)cc3O)n[nH]c2C)cc1 | 49.1 µM (active) | 
CCCCn1c(SCC(=O)c2ccc(O)c(O)c2)nc2ccsc2c1=O | 45.9 µM (active) | 
CN(C)C(=S)N=c1ssc(=S)n1Cc1cccnc1 |  | 7.07%
COc1ccccc1C(=O)N1CCN(Cc2cccnc2)CC1 |  | 4.78%
COc1ccc(OC)c(CN2CCN(Cc3cccc4ccccc34)CC2)c1 |  | 19.4%
Oc1ccc(/C=N/NC2=NCCCCC2)c(O)c1 | 67.6 µM (active) | 
c1cc2c(cc1CN1CCN(C3CCCCCC3)CC1)OCO2 |  | 23.1%
CN(C)/N=C/c1ccc(N2CCOCC2)cc1 | 60.4 µM (active) | 
Cc1ccc(/C=N/Nc2ccc(Cl)c(C(=O)O)c2)s1 | 67.4 µM (active) | 
CCOc1cc(/C=N/NC(=O)CSc2cccc3cccnc23)ccc1O | 36.7 µM (active) | 
CNC(=S)N/N=C/c1ccc(N2CCOCC2)s1 |  | -3.84%
O=[N+]([O-])c1cccc(CN2CCN(c3cccc4[nH]ccc34)CC2)c1 | 46.7 µM (active) | 
CC(C)C(=O)Nc1ccc(Nc2ccccc2)cc1 | 52.3 µM (active) | 
